Screening results: PubChem, National Center for Advancing Translational Sciences (NCATS)
IP6K1 inhibitor – blocks human inositol hexakisphosphate kinase 1 | Q92551 | IP6K1 kinase, ADP-Glo luminescence, 2 h; active compounds read low | activity change, % (series mostly up to about 58 µM) | 0.81% of 140,000 active; in the data active = activity change below about -25%; note: % is set by controls: 0 for no effect and ±100 for the full control effect
Target sequence (Q92551 whole entry, looked up): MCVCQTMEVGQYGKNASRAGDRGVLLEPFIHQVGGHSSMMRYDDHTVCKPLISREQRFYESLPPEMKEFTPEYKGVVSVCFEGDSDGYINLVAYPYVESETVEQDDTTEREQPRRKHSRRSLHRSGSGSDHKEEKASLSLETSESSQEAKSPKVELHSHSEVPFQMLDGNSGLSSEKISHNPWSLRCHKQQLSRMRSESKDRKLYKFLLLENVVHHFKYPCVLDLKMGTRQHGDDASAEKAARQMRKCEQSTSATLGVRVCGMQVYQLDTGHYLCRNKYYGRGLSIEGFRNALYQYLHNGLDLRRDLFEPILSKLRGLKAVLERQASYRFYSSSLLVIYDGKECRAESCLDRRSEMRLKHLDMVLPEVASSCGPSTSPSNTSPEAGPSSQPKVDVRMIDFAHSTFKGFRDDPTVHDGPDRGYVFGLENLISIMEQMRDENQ
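ADP-Glo luminescence measures ADP made by human IP6K1 during a 2 h RT reaction with ATP/IP6 (mix at 1.3 mM/130 uM); top library doses 57.5 and 19.1 uM final.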
HEK293 viab – counter-screen for SNCA expression inhibitors: cell viability; 0.12% of 150,000 active; AID 1671193; Potency, µM (highest dose often 57.1 µM), inactives show at the top dose activity change, negative = cytotoxicity, hits mostly cytotoxic; HEK-293-SNCA-luc viability, GF-AFC fluorescence, 24 h;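 note: potency is the fitted concentration of half-maximal effect; 0% = DMSO-treated cells and -100% = medium-only wells without cells; nearly all actives have a fitted effect of over 30% in size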
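HEK-293-SNCA-luc cells (1500/well) plated 24 h, then exposed 24 h to a dilution series; GF-AFC added 30 min at 37C, fluorescence 405/540 nm; normalised to medium-only and DMSO wells, Hill fit.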
SNCA expr inh – inhibitors of alpha-synuclein (SNCA) gene expression. HEK-293 SNCA-luciferase knock-in, luminescence, 24 h. Potency, µM (highest dose often 57.2 µM), for the others: at the highest dose activity change, negative = inhibition, actives largely listed as inhibitors. 0.17% of 140,000 active. AID 1671194;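 note: potency is the fitted concentration of half-maximal effect; plate controls were DMSO cells for no effect and cell-free wells for full effect; nearly all actives have a fitted effect of over 45% in size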
KDM5B inh – KDM5B demethylase inhibition; KDM5B demethylase, FDH-coupled NADH fluorescence (FDH is formaldehyde dehydrogenase); Potency, µM (series often up to 57.7 µM), actives largely listed as inhibitors; 2.6% of 220,000 active; AID 1347165; note: potency is the fitted concentration of half-maximal effect; 0% is about no effect; nearly all actives have a fitted effect of over 70% in size
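Here, H3K4me3 peptide (12.5 µM in substrate mix) is demethylated by KDM5BΔAP, 200 nM final, after 10 min compound exposure. Formaldehyde product is coupled through FDH (0.25 U/mL in mix) to NADH fluorescence; 30-min ΔRFU feeds dose-response curves.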
The depositor's hits bear a star; i = inactive; u = inconclusive; x = no result shown; ! = not active in a repeat; [ ] = remark or other dose. Hits are enriched below; roughly 3% of the tested compounds scored in any of these assays. Unless noted, calls come from the whole dose curve; as a rule, active = well fitted curve in the direction sought with a large enough effect; inconclusive = small, poorly fitted or top-dose-only effect, or another doubt; inactive = no such curve, though single readings can be large; an effect the other way counts as inactive or inconclusive.

SMILES | IP6K1 inhibitor | HEK293 viab | SNCA expr inh | KDM5B inh
Cc1ccc(Nc2ccnc(N3CCC(C(=O)N4CCN(c5ncccn5)CC4)CC3)n2)cc1 | -4 | -3%[12.5 µM] | -22% | x
O=C(Cc1c[nH]c2ncc(-c3ccccc3)cc12)N1CCCC1 | -13 | -19%[87.6 µM] | -20%[87.6 µM] | u
COc1ccc(C(=O)NCc2nnc3cc(-c4nc(C)no4)ccn23)cc1F | 22 | -4% | u | 7.9µM*
CCOc1ccccc1C(=O)NCc1nnc2ccc(-c3ccc(C)c(C)c3)nn12 | 3 | 5% | 22% | 32µM*
CSc1ccc(-c2cccc(C(=O)NCCNC(=O)c3ccccc3Cl)c2)cc1 | 5 | -9%[12.5 µM] | -11% | x
CN1Cc2cccn2CC1CNC(=O)c1ccoc1 (stereo unspecified) | 15 | -7% | -4% | 28µM*
COc1ccc(CCN2C(=O)O[C@@H]3CN(c4nc(C)cc(C)n4)C[C@@H]32)cc1 | 21 | -10% | -7% | 18µM*
Cc1ccc(C(=O)N2CCC3(CC2)N=C(c2ccc(Cl)cc2)NO3)cc1 | -3 | 6% | -6% | u
Cc1cc(F)ccc1-c1cccc(COc2cnc3c(ccn3CC(=O)O)c2)c1 | -21 | -2%[87.6 µM] | 4%[87.6 µM] | u
CC(=O)N1CCN(C(=O)CCc2ccnc(N3CCOCC3)c2)CC1 | -8 | -6% | 7% | 28µM*
COc1ccccc1Nc1ccnc(N2CCCC(C(=O)NC(C)C)C2)n1 (stereo unspecified) | 3 | 4%[12.5 µM] | 23% | x
O=C(Nc1ccccc1)c1cnc2c(c1)N([S+](=O)([O-])c1cccnc1)CCC2 | 18 | -1%[87.6 µM] | 4%[87.6 µM] | i
CCCOCCNC(=O)c1c(C)noc1-c1cc(OC)cc(OC)c1 | 1 | 3% | -20% | i
Cc1nn(CCO)c(C)c1NC(=O)CCc1cc2n(n1)CCCNC2 | 6 | -14% | -3% | u
Cc1ccc(-c2c(C(=O)NCCc3ccccc3)nc3sccn23)cc1 | 8 | -30% | 19% | x
CC(C)NC(=O)C1CCCN(Cc2cccc(-c3ccsc3)c2)C1 (stereo unspecified) | -10 | x | x | x
CCN(CC)c1ccc(C(=O)NCc2nnc3ccc(-c4ccc(OC)cc4)nn23)cc1 | 4 | -10% | 1% | i
O=C(NCc1nnc2c(-c3nc(C4CC4)no3)cccn12)c1cccc(Cl)c1 | 16 | 2% | -2% | 28µM*
O=C(NCCCc1ccccc1)c1ccc2nccn2c1 | -5 | 2%[87.6 µM] | 62%[87.6 µM] | 35µM*
Cc1ccc(S(=O)(=O)N2CCCN(C(=O)c3cnn(Cc4ccccc4Cl)c3)CC2)cc1 | x | x | x | i
Cc1nnc2ccc(N3CCN(C(=O)c4ccc(Cl)cc4)CC3)nn12 | 10 | x | x | x
Cc1ccsc1CN1CC(Oc2ccccc2C(=O)NCc2ccccc2)C1 | -5 | u | u | x
COc1cccc(NC(=O)c2cc(-c3ccc(C(F)(F)F)cc3)nc3c2cnn3C)c1 | -9 | x | x | x
COc1ccc(Nc2ccnc(N3CCCC(C(=O)N4CCCC(C)C4)C3)n2)cc1 (stereo unspecified) | 12 | -11%[12.5 µM] | -3% | x
CN(C)C(=O)N1CCCN(c2nc3ncccc3o2)CC1 | 5 | -10%[87.6 µM] | 5%[87.6 µM] | 28µM*
SMILES | IP6K1 inhibitor | HEK293 viab | SNCA expr inh | KDM5B inh
COc1ccc(-c2noc(-c3nc(Cc4cccc(F)c4)no3)n2)cc1 | 15 | -1% | -2% | 28µM*
COc1cc(CNc2nccc3c(=O)cc(N4CCOCC4)oc23)cc(OC)c1 | -10 | u | -20%[87.6 µM] | 28µM*
CCC(=O)N1CC(C(=O)Nc2ccccn2)C2(CCOCC2)C1 (stereo unspecified) | 21 | 8% | -1% | i
CCc1noc(-c2ccn3c(CNC(=O)CCc4cccc(OC)c4)nnc3c2)n1 | 7 | 2% | 3% | 28µM*
COCCNC(=O)C1CCCN1Cc1cccc(-c2cccc(OC)c2)c1 (stereo unspecified) | -6 | 13% | 69% | x
Cn1ncc2c(C(=O)NCc3ccc4c(c3)OCO4)cc(-c3ccccc3F)nc21 | -8 | x | x | x
CN(C)c1ncc2c(n1)C(C)(C(=O)NCCOc1ccccc1)CCC2 (stereo unspecified) | 5 | -8%[87.6 µM] | 12%[87.6 µM] | 32µM*
Cc1nc2c(OCC(=O)c3ccccc3)cccn2c(=O)c1-c1cc(C)n(-c2ccc(Cl)cc2)n1 | -2 | 4% | u | 16µM*
O=C(NCc1cc2n(n1)CCNC2)C1CCCN(c2ccccn2)C1 (stereo unspecified) | 5 | 1% | u | 32µM*
O=C(N1CCN(c2ccccn2)CC1)C1(c2ccc(Cl)cc2)CCOCC1 | -9 | -8% | 27% | 79µM*
CCOc1ccccc1CN(C)C1CCc2nn(CC3CC3)c(=O)n2CC1 (stereo unspecified) | -5 | -3% | -35% | i
COCCCNC(=O)c1ccc(Cn2ccn3nc4c(c3c2=O)CCCC4)cc1 | -3 | -10% | 9% | i
C#CCNC(=O)c1cc(-c2cccc(C(F)(F)F)c2)nc2c1cnn2C | 8 | x | x | x
CC(=O)NCC(=O)N1C2CCC1c1cc(Nc3ncc(C(F)(F)F)c(NC4CCC4)n3)ccc12 (stereo unspecified) | -18 | u | x | x
O=C(c1ccncc1)N1CCC(c2nnc3n2CCNC3)CC1 | 21 | -9% | -2% | 35µM*
COc1ccc(-c2nc(C3CC3)nc3c2CCN(Cc2ccc(C(F)(F)F)cc2)CC3)cc1 | -5 | u | u | 50µM*
O=C(O)c1cc(N(Cc2ccc(C3CCCCC3)cc2)C(=O)c2ccc(Oc3ccccc3)cc2)ccc1O | -11 | -14% | x | x
CN1CCC2(C1)CN(CC1CC1)c1ccc(C(=O)NC3CCC3)cc12 (stereo unspecified) | 6 | 8%[87.6 µM] | -13%[87.6 µM] | 35µM*
CCO[C@H]1CN(C(=O)CCc2ccc(-c3ccc(Cl)cc3)[nH]2)C[C@@H]1O | -1 | 8% | 37% | 28µM*
COc1ccc(-c2cn3cc(C(=O)NC4CC4)nc3s2)cc1 | -7 | -9%[87.6 µM] | 28%[87.6 µM] | x
Cc1cc2cc(-c3c(C)noc3C)nc(Nc3ccccc3)c2o1 | 3 | -24%[87.6 µM] | 21%[87.6 µM] | 40µM*
COc1cccc(CNC(=O)Cn2ccn3nc4c(c3c2=O)CCCC4)c1 | 2 | 8% | -4% | 25µM*
O=C(c1ccncc1)N1CCC2(CC1)CN(c1ncccn1)CC2CO (stereo unspecified) | 4 | 3% | -3% | 22µM*
Cc1nc(-c2ccccc2OC2CN(C(=O)c3cccc4[nH]ccc34)C2)no1 | -2 | -5% | 33% | 28µM*
COc1nc(-c2ccc(OC)c3ncccc23)ncc1F | -14 | 8% | -15% | 32µM*
CN(c1ccccc1)c1ccc2c(n1)CN(Cc1ccc(F)cc1)C(=O)CO2 | -8 | 0%[87.6 µM] | 3%[87.6 µM] | 32µM*
Cc1noc(-c2ccn3c(CNC(=O)c4ccc5ccccc5n4)nnc3c2)n1 | 40 | -18% | u | 6.3µM*
